Screening data deposited in PubChem BioAssay by National Center for Advancing Translational Sciences (NCATS).
HTT aggregate: mutant huntingtin aggregation inhibition; PC12 HttQ103-GFP aggregates, Acumen cytometry, 40 h; actives 1.1% (n = 220,000); Potency, µM (highest dose often 46.1 µM), for the others: top-dose activity change, negative = inhibition, usual class: inhibitors; also: potency is read from the fitted curve at half-maximal effect; % is scaled to controls: 0 for no effect and ±100 for the full control effect; nearly all actives have a fitted effect of over 60% in size
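PC12/HTTQ103-GFP, ecdysone-inducible; teb 100 nM; cpd qHTS titration; GFP aggregates read on laser cytometer, Ex 488/Em 500-530 nm.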
IMPase inh: cell-permeable inhibitors of inositol monophosphatase (IMPase); P97697; CHO-M1 cells, IP1 accumulation, HTRF TR-FRET ratio; inhibition (IP1 accumulation), % at 46.1 µM; 120,000 tested, under 10 active; AID 901; active = well fitted curve in the direction sought with a large enough effect in the signal ratio, not every such curve was filed as active; inconclusive = small, poorly fitted or top-dose-only effect, or a change in a side signal; inactive = no such curve, though single readings can be large or run the other way; the % refers to the signal ratio;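 also: cells stimulated with carbachol in lithium chloride buffer; plate controls were DMSO basal wells for no effect and reference inhibitor wells for full effect; higher means more IMPase inhibition seen as more IP1 and lower FRET ratio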
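CHO-M1, 2000 cells/well, cultured 16–30 h; cpd up to 46 uM; carbachol (50 uM solution, stimulation buffer w/ 50 mM LiCl, pH 7.4), 30 min 37C; IP-One TR-FRET, 10 min RT; Ex 320/Em 665, 620; Hill-fit AC50.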
NPSR antagonist: blocks cAMP signaling of the human neuropeptide S receptor | CHO-NPSR cells, cAMP TR-FRET, antagonist mode | Potency, µM (top dose mostly 38.3 µM), without a hit: top-dose activity change, negative = inhibition, actives largely listed as inhibitors | actives 1% (n = 220,000) | AID 1461; also: potency is read from the fitted curve at half-maximal effect; % is scaled to controls: 0 for no effect and ±100 for the full control effect; nearly all actives have a fitted effect of over 50% in size
Target sequence (Q6W5P4 whole entry, looked up): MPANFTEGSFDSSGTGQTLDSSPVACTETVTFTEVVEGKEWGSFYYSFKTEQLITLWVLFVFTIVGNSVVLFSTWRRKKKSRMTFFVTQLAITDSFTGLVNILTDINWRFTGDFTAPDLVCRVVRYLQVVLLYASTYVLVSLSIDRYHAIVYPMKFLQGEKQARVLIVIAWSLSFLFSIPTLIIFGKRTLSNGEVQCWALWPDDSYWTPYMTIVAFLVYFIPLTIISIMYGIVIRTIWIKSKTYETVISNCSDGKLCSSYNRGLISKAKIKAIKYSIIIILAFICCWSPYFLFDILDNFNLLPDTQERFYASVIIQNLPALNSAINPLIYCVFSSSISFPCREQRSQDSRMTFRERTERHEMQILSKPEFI
Lamin A splicing: changes lamin A minigene splicing in HeLa cells; Potency, µM (series often up to 46.1 µM), for inactives: top-dose ratio change, negative = inhibition, hits mostly inhibitors; actives 0.01% (n = 200,000); HeLa LMNA splicing GFP/RFP minigene ratio, 48 h; active = well fitted inhibition curve with a large enough effect in the signal ratio, with a control signal flat, not every such curve was filed as active; inconclusive = small, poorly fitted or top-dose-only effect, or effect the other way, or a change in a side signal; the % refers to the signal ratio; also: potency is read from the fitted curve at half-maximal effect; % is scaled to controls: 0 for no effect and ±100 for the full control effect
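S3 HeLa cells stably expressing lamin A-EGFP splicing minigene plus DsRed2, 600 cells/well, 48 h compound exposure at 37C. Laser-scanning cytometry; analysed as GFP (500-530 nm)/RFP (575-640 nm) total intensity ratio; 0.5% DMSO vehicle.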
IMPase Li cell: membrane-permeable IMPase blocker, potentiated with lithium; AID 1457; Potency, µM (highest dose often 59.4 µM), for the others: at the highest dose activity, negative = IMPase inhibition, most hits filed as inhibitors; CHO-M1 cells, IP1 TR-FRET (IP-One), carbachol + lithium; actives 0.35% (n = 210,000);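 also: IP1 builds up when IMPase is blocked and the TR-FRET signal falls; potency is read from the fitted curve at half-maximal effect; plate controls were basal vehicle for no effect and high inhibitor control for full effect; nearly all actives have a fitted effect of over 50% in size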
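CHO cells stably expressing M1 receptor (2000/well, cultured 16–30 h) treated 30 min at 37C with compound plus low lithium. Cytosolic IP1 by TR-FRET (665/620 ratio and 620 channel) after 10 min lysis; AC50 by Hill fit.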
HTT cytoprotect: cytoprotection in Huntington HTT-Q103 PC12 cell model. PC12 HTT-Q103 induced, cytoprotection, ATP luminescence, 40 h. Potency, µM (doses to about 56.4 µM), for the others: cytoprotection (ATP increase), usual class: activators. actives 0.14% (n = 230,000); also: potency is read from the fitted curve at half-maximal effect; % of control where 0% means no effect; nearly all actives have a fitted effect of over 45% in size
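PC12 cells with ecdysone-inducible HTT exon 1 Q103-GFP, induced with 100 nM tebufenozide and co-treated with library compounds in a dose series (1536-well, 1500 cells/well). Cytoprotection read as ATP content by ATPlite luminescence.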
* hit, by the source's call; u = inconclusive; x = not tested or not shown; [ ] = dose if it differs, or a comment. Sampled rows, rich in hits. Any-hit rate of the full collection: about 1.6%. Unless noted, calls follow the shape of the dose curve; as a rule, active = well fitted curve in the direction sought with a large enough effect; inconclusive = small, poorly fitted or top-dose-only effect, or another doubt; inactive = no such curve, though single readings can be large; an effect the other way counts as inactive or inconclusive.

SMILES	HTT aggregate	IMPase inh	NPSR antagonist	Lamin A splicing	IMPase Li cell	HTT cytoprotect
O=[N+]([O-])c1cc2oc3c(c2c(C=NCc2ccccc2)c1O)CCCC3	26%	x	10µM*	u	15%	11%[10 µM]
NC(=O)C1=CN([C@@H]2O[C@@H](COP(=O)(O)OP(=O)(O)OC[C@@H]3O[C@H](n4cnc5c(N)ncnc54)[C@@H](OP(=O)(O)O)[C@@H]3O)[C@H](O)[C@@H]2O)C=CC1	x	5	x	x	x	-16%[1.9 µM]
CC(C)OC(=O)c1c2nc3ccccc3nc2n2c1[nH]c(=O)c1ccccc12	-22%	u	10µM*	4%	17%[38.3 µM]	-28%[10 µM]
O[C@@H](c1cc(-c2ccc(Cl)cc2)nc2ccccc12)[C@@H]1CCCCN1	x	x	x	x	x	11%[10 µM]
CC[n+]1c(/C=C/Nc2ccccc2)sc2ccccc21	11µM*	5	0%[46.1 µM]	u	14%[38.3 µM]	-48%
CN1CCN(CCCNN)CC1	x	x	x	x	8%	5%[10 µM]
CC(C)Oc1ccc(/C(O)=C2/C(=O)C(=O)N(CCN3CCOCC3)C2c2ccccc2)cc1 (stereo not given)	2%	u	16%[46.1 µM]	1%	5µM*	-7%
Fc1ccc2[nH]c3c(N4CCN(C5CCCCC5)CC4)ncnc3c2c1	-21%	7	u	u	x	-12%
CC(C)(C)OC(=O)[C@H](C1N[C@@H](C(=O)O)C(C)(C)S1)N1C(=O)c2ccccc2C1=O (stereo not given in full)	x	x	x	x	-9%	x
COc1ccc(-c2csc(NC(=S)NC(=O)/C=C/c3ccco3)n2)cc1OC	4%	x	1µM*	u	-8%	-30%[10 µM]
O=C(O)Cc1cn(-c2ccccc2)nc1-c1ccccc1	-9%	x	-6%	-11%[46 µM]	2%	-16%
CO/N=C/c1ccc(N2CCN(C(=O)c3ccc(F)cc3)CC2)c([N+](=O)[O-])c1	13µM*	10	-10%[46.1 µM]	u	42%[38.3 µM]	8%[10 µM]
c1ccc(-n2ncc3c(NCCN4CCOCC4)ncnc32)cc1	4%	-6	9%[46.1 µM]	-1%	-2%[38.3 µM]	-8%
COc1ccc(Cl)cc1NC(=O)C(C)N1CCN(C/C=C/c2ccccc2)CC1 (stereo not given)	-11%	8	10µM*	u	50%[38.3 µM]	-18%
NC=O	x	x	x	x	-6%	-87%
O=C(O)c1ccc(S(=O)(=O)NC2CCCc3ccccc32)cc1 (stereo not given)	21%	4	-1%[46.1 µM]	9%	-3%[38.3 µM]	-3%
CC(C)n1c2ccccc2c2nnc(SCC(=O)Nc3ccccc3C(=O)O)nc21	13%	x	-12%	-22%[9.22 µM]	7.9µM*	-2%
O=C(Oc1c(CN2CCOCC2)cc(Cl)c2cccnc12)c1cccs1	1.3µM*	x	u	u	28%	-97%[10 µM]
CN(C)NC(=O)c1ccsc1NC(=O)c1ccc(S(=O)(=O)N2CCCC2)cc1	-28%[9.22 µM]	x	-18%	x	x	13%[10 µM]
O=C(Nc1ccc(OCC(=O)N2CCOCC2)cc1)Nc1cccc(Cl)c1	-10%[9.22 µM]	x	16%	14%[46 µM]	0%	9%[10 µM]
Cc1cc(C)nc(SC2=CS(=O)(=O)c3ccccc32)n1	u	27	-20%[46.1 µM]	u	6%	3%[10 µM]
CCOC(=O)Cc1nnc(NC(=O)CSc2nnc3c4ccccc4n(C(C)C)c3n2)s1	-7%	u	5%[46.1 µM]	-4%	u	-1%[10 µM]
N#Cc1c(-c2ccccc2)nc(SCC(=O)Nc2ccccc2F)[nH]c1=O	-4%	x	-26%	-11%	10µM*	x
NC1=NS(=O)(=O)NC1c1ccc(F)cc1 (stereo not given)	-3%	x	9%	x	-11%	3.5µM*
C=C1CC[C@@H](O)C/C1=C/C=C1\CCC[C@]2(C)[C@@H]1CC[C@H]2[C@@H](C)/C=C\[C@@H](C)C(C)C	x	x	x	x	x	-23%
C=CC[n+]1c(-c2ccc(OC)cc2)csc1NNC(=O)Nc1ccccc1	10µM*	5	-15%[46.1 µM]	u	36%[38.3 µM]	28%
